# The source made the active and inactive calls. Calls follow the shape of the dose curve; as a rule, active = well fitted curve in the direction sought with a large enough effect; inconclusive = small, poorly fitted or top-dose-only effect, or another doubt; inactive = no such curve, though single readings can be large or run the other way.
# Test: qHTS screen for inhibitors of ELG1-dependent DNA repair in human embryonic kidney (HEK293T) cells expressing luciferase-tagged ELG1: 5FU Viability Assay for probe SAR
# Details: HEK293T ELG1-luc, CellTiter-Glo viability, 16 h; series mostly up to 46.1 µM; activity change, negative = inhibition: at the top concentration
# From the text: Cancer cells divide rapidly compared to normal cells in the body. During cell division, cancer cells need to duplicate their genome by DNA replication. The failure of genome duplication leads to cancer cells' death. Therefore, inhibitors of DNA replication could specifically kill cancer cells. Based on this concept, many chemotherapeutic agents were developed and have been used to treat cancer patients. However, there are a limited number of agents available in the clinical setting, and some of those that do exist have low efficacy and severe side effects. Therefore, if we can find the compounds that effectively block DNA replication either by directly damaging DNA or by inhibiting other cellular mechanisms, the options for cancer treatment will be broadened. With this in mind, we developed a quantitative high-throughput ELG1-luciferase reporter gene assay. Small molecules that specifically block ELG1 function in response to DNA damage can be identified by monitoring the suppression of luciferase activity. Since ELG1 defines a pathway for repairing DNA damage, agents blocking ELG1 function can be used to sensitize cancer cells to chemotherapeutic agents whose mechanism of action involves the induction of DNA damage. Cytotoxicity of the active compounds in the ELG1 qHTS assay (AID 493107) was assessed using the CellTiter-Glo Luminescent Cell Viability Assay kit (Promega, USA). CellTiter-Glo measures the intracellular ATP present in metabolically active cells using Ultra-Glo as the luciferase to detect ATP levels. In brief, the luciferase in the buffer catalyzes the oxidation of luciferin to oxyluciferin and light which is dependent on ATP. […] DMSO and wells with media alone were used as positive and negative controls, respectively. Inactivity to this assay is the desirable outcome. NIH Molecular Libraries Probe Production Network [MLPCN] NIH Chemical Genomics Center [NCGC] MLPCN Grant: R03 MH092164 Assay Provider: Kyungjae Myung, NHGRI, NIH
# ELG1-luc HEK293T cells will be seeded in 1536-well plates at a density of 2,000 cells/well. Approximately 5 hours after plating, compounds will be added to the plate by pin tool transfer and 5-fluorouridine will be added by FRD dispenser (final concentration of 5-fluorouridine =10 µM). 16 hours following the addition of the compounds, cell viability will be measured using CellTiter Glo.
Compound,"activity change, negative = inhibition",outcome
COc1cc(-c2nc(Nc3ccc(F)c(F)c3)c3ccccc3n2)ccn1,36% (inactive),
COc1cc(Nc2nc(-c3ccncc3)nc3ccccc23)ccc1NS(C)(=O)=O,27.9% (inactive),
Cc1noc(C)c1-c1ccc(Nc2nc(-c3ccncc3)nc3ccccc23)cc1F,-90.5% (inactive),
Fc1ccc(Nc2nc(-c3ccnc(N4CCCCC4)c3)nc3ccccc23)cc1F,4.06% (inactive),
COC(=O)c1ccc(Nc2nc(-c3ccncc3)nc3ccccc23)cc1OC,34% (inactive),
COc1cnccc1-c1nc(Nc2ccc(F)c(F)c2)c2ccccc2n1,-5.9% (inactive),
c1ccc2c(Nc3ccn[nH]3)nc(-c3ccncc3)nc2c1,-25.2% (inactive),
Fc1cc(Nc2nc(-c3ccncc3)nc3ccccc23)ccc1OC(F)(F)F,26.8% (inactive),
N#Cc1cc(-c2nc(Nc3ccc(F)c(F)c3)c3ccccc3n2)ccn1,3.09% (inactive),
Fc1cc(Nc2nc(-c3ccncc3)nc3ccccc23)ccc1-c1cccnc1,-10.6% (inactive),
Fc1cc(Nc2nc(-c3ccncc3)nc3ccccc23)ccc1-c1cc(F)c(F)c(F)c1,9.22% (inactive),
COc1cc(-c2nc(Nc3ccc(F)c(F)c3)c3ccccc3n2)cc(OC)n1,18.8% (inactive),
CN1CCN(c2ccc(Nc3nc(-c4ccncc4)nc4ccccc34)cc2F)CC1,11.4% (inactive),
COc1cc(Nc2nc(-c3ccncc3)nc3ccccc23)ccc1N1CCN(C)CC1,4.29% (inactive),
Fc1ccc(Nc2nc(-c3ccncc3)nc3ccccc23)cc1F,57.5% (inactive),
COc1ccc(-n2c(C)c(C(C)=O)c3ccccc32)cc1,,inactive
Fc1cc(Nc2nc(-c3ccncc3)nc3ccccc23)ccc1-c1cncnc1,13.4% (inactive),
Fc1ccccc1-c1ccc(Nc2nc(-c3ccncc3)nc3ccccc23)cc1F,-31.3% (inactive),
Fc1ccc(-c2ccc(Nc3nc(-c4ccncc4)nc4ccccc34)cc2F)c(Cl)c1,-26.9% (inactive),
Fc1ccc(-c2nc(-c3ccncc3)nc3ccccc23)cc1F,-9.33% (inactive),
COc1ccc(-c2nc(Nc3ccc(F)c(F)c3)c3ccccc3n2)cc1,-12.5% (inactive),
Fc1cc(Nc2nc(-c3ccncc3)nc3ccccc23)ccc1-c1ccc(F)c(F)c1F,20.8% (inactive),
Cc1ccc(Nc2nc(-c3ccncc3)nc3ccccc23)cc1F,10.7% (inactive),

# Reference: PubChem BioAssay AID686921 (National Center for Advancing Translational Sciences (NCATS), 2013)
